# PubChem BioAssay (NCI)
# About 83,000 compounds went through this panel and 20% of them were active in at least one assay; those are over-represented in the sample as a whole.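 Growth was measured after 48 h exposure to one concentration of compound in 96-well plates. Values under 10 count as active.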 Unmarked numbers belong to inactive results. The source made the active and inactive calls.
# Tested on: ACHN renal
# Test: NCI-60 one-dose screen, 48 h (100 = growth as untreated, 0 = no growth, -100 = all killed)
# Settings: 10 µM unless noted
# Experimental: Growth inhibition of the ACHN human tumor cell line is measured as a screen for anti-cancer activity. Cells are grown in 96 well plates and exposed to the test compound for 48 hours. Compounds are tested at a single concentration, which is 10^-5 M for most compounds. The reported endpoint is percent growth (GI% or GIPRCNT), where numbers from 0 - 100% represent growth inhibition, and numbers from -100% - 0 represent cell death. For example, a value of 40 represents 60% growth inhibition. A value of 0 means no net growth occurred over the course of the experiment. A value of -40 indicates 40% of cells at the beginning of the experiment died by the end of the experiment. A value of -100 means all cells are dead at the end of the experiment.
# NCI-60 Human Tumor Cell Lines Screen was performed using the standard one-dose NCI protocol, which is described in more detail at https://dtp.cancer.gov/discovery_development/nci-60/default.htm.
# Compounds with GIPRCNT values below 10 were considered active. Activity score was based on GIPRCNT using the following formula: […]
# Score is 0 for GIPRCNT values of 100 or above, 50 for GIPRCNT values of 0, and 100 for GIPRCNT values of -100.
row,SMILES,growth
1,COc1ccc(C(=O)/C=C/c2ccc(C)cc2)cc1S(N)(=O)=O,55.8%
2,Cc1c(C(=O)C(SC(=S)N2CCOCC2)SC(=S)N2CCOCC2)nnn1-c1ccc([N+](=O)[O-])cc1,98%
3,COc1ccc(CNc2ccc3nc(CCC4CCCCC4)[nH]c3c2)cc1,93.4%
4,CCCCCC(C)(O)C(C(=O)O)c1ccccc1 (stereo not given),96.1%
5,C/C(=N\NC(=O)c1ccc(C(C)(C)C)cc1)c1ccc(O)cc1O,16.5%
6,CN1CCN(Cc2ccc(NC(=O)c3cncc(C#Cc4c(N)ncc5c(F)cccc45)c3)cc2C(F)(F)F)CC1,-79% (active)
7,Cc1[nH]c(C2CC(c3ccc(C(F)(F)F)c(F)c3)=NN2C)c(C)c1C(=O)NCC(F)(F)F (stereo not given),99.3%
8,COc1ccc(C2CC(=O)Oc3c(OC)c4c(c(OC)c32)OCO4)cc1 (stereo not given),103%
9,Cc1oc2ccc(O)c(CN3CCCCCC3)c2c1C(=O)Nc1ccc(C(F)(F)F)cc1,68.5%
10,Nc1ncc(-c2ccc3ncnc(N4CCc5cc(F)c(Cl)cc54)c3c2)cc1C=O,7.1% (active)
11,c1ccc2c(-c3cnn4cc(-c5ccc(N6CCNCC6)cc5)cnc34)ccnc2c1,-99.3% (active)
12,Cc1ccc(C(F)(F)F)cc1N1CCN(C(=O)[C@H]2C[C@H]2c2ccc(C(F)(F)F)nc2)CC1,91.8%
13,CC(C)=CC(=O)C1C(=O)c2ccccc2C1=O,97.1%
14,COc1ccc(-c2cc(-c3ccc(N(C)C)cc3)nc(NC(=O)c3cccnc3)n2)cc1,95.6%
15,Cc1cc2c(C(C)C)c(O)c(O)c(/C=N/O)c2c(O)c1-c1c(C)cc2c(C(C)C)c(O)c(O)c(/C=N/O)c2c1O,24%
16,Cc1ccc2nc(/C=C/c3ccc(N(C)C)cc3)cc(C)c2c1,32.9%
17,Oc1c(Cl)cc(Cl)c2ccc(CN3CCNCC3)nc12,31.1%
18,CS(=O)(=O)Nc1cc(-c2ccc3ncnc(Nc4cccc(Cl)c4)c3c2)cnc1Cl,11.8%
19,Nc1nc(Nc2ccc([N+](=O)[O-])cc2O)nc(C(Cl)(Cl)Cl)n1,79.7%
20,CCCCC#Cc1c(I)n(C2OC(CO[Si](C)(C)C(C)(C)C)C3OC(C)(C)OC32)c(=O)[nH]c1=O (stereo not given),72.5%

row,SMILES,growth
1,N=C(N)c1ccc(-c2ccc(-c3ccccc3)s2)nc1,91.5%
2,Cc1ccc2c(n1)C[C@H](C(C)(C)O)CC[C@H]2C,102%
3,[2H]C([2H])([2H])Oc1c(F)cccc1/C=C/C(=O)/C=C(O)/C=C/c1cccc(F)c1OC([2H])([2H])[2H],104%
4,CCN1C(=O)N(CC)C2C1NN=c1s/c(=C\c3ccc(F)cc3)c(=O)n12 (stereo not given),35.2%
5,CC/C(=C(/c1ccc(Cl)cc1)c1ccc(OCCN2CCCCCC2)cc1)c1ccccc1,103%
6,O=[N+]([O-])c1ccc(N/N=C\c2cc(Cl)ccc2O)nc1,17.6%
7,CNC1=C([N+](=O)[O-])C(c2ccc(OC)cc2)C(C#N)=C(c2ccc[nH]2)O1 (stereo not given),105%
8,COc1ccc(-c2csc(NC(=O)CSc3nc(C)cc(=O)[nH]3)n2)cc1,105%
9,CCOC(=O)C#Cc1c(CC(=O)OCC)nnn1[C@H]1O[C@@H](CO)[C@@H]2OC(C)(C)O[C@@H]21,-49.4% (active)
10,C=C(c1ccc(C(=O)O)c(F)c1)c1cc2c(cc1C)C(C)(C)C=CC2(C)C,83.4%
11,C=CC(=O)NCc1cccc(Nc2ncc(Br)c(NCCCNC(=O)C3CCC3)n2)c1,7.42% (active)
12,O=C(O)/C=C\C(=O)Nc1ccc2c(c1)Cc1cc(F)ccc1-2,94.2%
13,C=CCNc1ccc2c3c(cccc13)C(=O)N(CC=C)C2=O,84.3%
14,Cn1cc(-c2ccc3c(Nc4cccc(NC(=O)Nc5cccc(F)c5)c4)ncnc3c2)cn1,15.2%
15,N#C/C(=C\c1cccc2cnccc12)N1N=NC2C=CC=CC21 (stereo not given),19.2%
16,Cc1cc(C)n(C(=O)CSc2nc3sc4c(c3c(=O)n2-c2ccccc2)CCCCC4)n1,100%
17,COc1cccc(NC(=O)c2sc3nc(C)c(C(=O)c4ccccc4)cc3c2N)c1,96.6%
18,COc1ccc(/C=C2/CCc3cc4ccc(OC)cc4[o+]c32)c(O)c1,34.3%
19,C=CCn1c(SCC(=O)Nc2ccc(C(=O)/C=C/c3ccc(Cl)cc3)cc2)nnc1-c1ccc(Cl)c(Cl)c1,87.7%
20,COc1cc(OCc2cccc(-c3ccccc3)c2C)cc(OC)c1CN1CCCCC1C(=O)NCCOCCOCCN (stereo not given),98.7%
